Measurements as given in ChEMBL document CHEMBL3988442, “University of Dundee, Small-Polar-MMV Screening Library” (2021).
About 950 (1.4%) of roughly 69,000 compounds showed an effect of 50% or more. This excerpt belongs to a sample that is enriched for strong results.

test system: Mycobacterium tuberculosis; assay: Cornell M. t heat shock assay; format: functional, organism-based; set-up: dose or concentration left out as unconfirmed; note: in the data most compounds retested in dose-response had high values

| Structure (SMILES) | Percent Effect |
| --- | --- |
| Cc1nc[nH]c1C(=O)N1CCC2(CC1)CN(CCN(C)C)C(=O)O2 | 17.79% |
| CC(Cn1cccn1)NC(=O)Nc1ccc(F)cc1 (stereo not given) | 97.32% |
| Cn1cnc2ccc(NC(=O)CCCn3cccn3)cc2c1=O | 5.614% |
| COC(=O)CSc1nnc(CCNC(=O)OC(C)(C)C)o1 | 12.63% |
| CN(C)CCn1c2c(ccc1=O)CCN(Cc1cnn(C)c1)CC2.O=C(O)C(F)(F)F.O=C(O)C(F)(F)F | 10.2% |
| c1ccc2c(c1)OCCCC2NCc1nnc2n1CCCCC2 (stereo not given) | 7.956% |
| COCCNC(=O)[C@H]1CN(Cc2sccc2C)C[C@H]2OCC[C@@H]12.O=C(O)C(F)(F)F | -45.09% |
| CCC1(CC)Cc2ccccc2-c2nc(NCCO)[nH]c(=O)c21 | -12.78% |
| Cc1nc(N2CCCC2)ccc1NCc1ccccn1 | 4.716% |
| COCC1CC2(CCN(c3ccccn3)CC2)CN1C(C)C.O=C(O)C(F)(F)F.O=C(O)C(F)(F)F (stereo not given) | -2.762% |
| Cn1cc(CN2CCC(F)(F)C3(CCN(c4ncccn4)C3)C2)cn1.O=C(O)C(F)(F)F.O=C(O)C(F)(F)F (stereo not given) | -18.65% |
| CC(C)C[C@H](N)COc1cccc(F)c1Oc1ccccc1 | 5.666% |
| O=C(NCCc1cccs1)[C@H]1CO[C@H]2CCN(C3CCC3)C[C@H]2C1.O=C(O)C(F)(F)F | 6.34% |
| CS(=O)(=O)N1CC[C@H]2OCC[C@@]2(C(=O)NCc2ccccn2)C1.O=C(O)C(F)(F)F | 65.18% |
| CCOC[C@]12COC[C@H]1CN(Cc1ccc3c(c1)OCO3)C2.O=C(O)C(F)(F)F | 12.44% |
| COc1ncc(NCc2ccsc2)cc1C(N)=O | -17.59% |
| Cc1ccc(CN2Cc3nnn(C)c3C(COCc3ccccn3)C2)s1.O=C(O)C(F)(F)F.O=C(O)C(F)(F)F (stereo not given) | -10.17% |
| CCn1cncc1CN1CCN(CC2(c3ccc(C)cc3)CC2)CC1.Cl | -24.04% |
| Cl.NCc1cc(-c2ccccc2)n2nccc2n1 | -2.564% |
| Cc1nc(-c2ccc(CNS(=O)(=O)N(C)C)cc2)ccc1C(N)=O | 10.37% |
| c1ccc(OCc2ccncc2)c(CNC2CCc3ncnn3C2)c1 (stereo not given) | 14.47% |
| COc1ccc2c(c1)CN(Cc1nc3c(cnn3C)c(=O)[nH]1)CC2 | -0.696% |
| c1nc(CCNc2nc(C3CC3)nc3c2CCNCC3)c[nH]1 | -37.66% |

| Structure (SMILES) | Percent Effect |
| --- | --- |
| CC(C)Nc1nc(N2CCCC2)nc2c1CN(C)CC2 | 4.665% |
| Cc1cc2n(n1)CCN(c1nc(N(C)C)nc3c1CCNC3)C2 | 7.698% |
| COCCC(=O)Nc1ccnn1-c1ccccc1 | -7.442% |
| Cc1ccc(C(C)NC(=O)CSCC(N)=O)cc1 (stereo not given) | 15.53% |
| Cc1nc(C2CCCN2Cc2cc(Cl)c3c(c2)OCCO3)no1 (stereo not given) | 57.05% |
| Cc1ccc(CNC(CN2CCN(C)CC2)c2ccccc2)cc1 (stereo not given) | 5.608% |
| COCC1CN(Cc2ccc3c(c2)OCO3)Cc2ncn(C)c21.O=C(O)C(F)(F)F.O=C(O)C(F)(F)F (stereo not given) | -21.56% |
| COc1cc(Cl)cc(CN2CCCC(N3CCOCC3)C2)c1OC (stereo not given) | 2.91% |
| CC(Nc1nc(-c2ccccc2)nc2c1CCNCC2)c1nccs1 (stereo not given) | 20.74% |
| c1ccc(COc2ccccc2CNC2CCc3ncnn3C2)cc1 (stereo not given) | 4.249% |
| CCN(CC)Cc1cn2c(n1)CN(Cc1c(C)noc1C)CC2.O=C(O)C(F)(F)F.O=C(O)C(F)(F)F | -4.28% |
| Cc1cc(C)n(CC2CCCN2C(=O)c2cccnc2N(C)C)n1 (stereo not given) | -10.54% |
| Cc1nc2c(Nc3cccc(C#N)c3)nc(N)nc2n1C | 102.2% |
| O=C(N1CCCC1)C12CC(CN1Cc1nccs1)C2 | 42.03% |
| Cc1ccc(CN2CCC3(CC2)C(=O)N(C)c2ccccc23)s1.O=C(O)C(F)(F)F | 67.96% |
| CNc1oc(-c2ccc(S(=O)(=O)N(C)C)o2)nc1C#N | -18.56% |
| O=C(N[C@H]1COC[C@@H]1N1CCCC1)c1c[nH]nc1C1CCCCC1 | 69.58% |
| CC(C)c1nnc2n1CC(CNCc1ccncc1)CC2 (stereo not given) | 107% |
| COC(=O)CCc1c(C)nn(-c2nc(C)cc(=O)[nH]2)c1C | 103.1% |
| CC(C)Cc1ccc(C(=O)Cn2cnnc2[S+](C)[O-])cc1 (stereo not given) | 59.76% |
| Cc1cc(=O)[nH]c(-n2nc(C3CC3)cc2N)n1 | 101% |
| O=C(Nc1ccc(F)cc1)C1CSCN1 (stereo not given) | 55.12% |
| CC(C)CN1CC[C@H](c2nnc(COc3ccc(F)cc3)o2)C1 | 15.46% |

| Structure (SMILES) | Percent Effect |
| --- | --- |
| COc1ccc(OC)c([C@@H]2N[C@H](c3nccs3)Cc3ccsc32)c1 | 6.308% |
| CN(CCOc1cccc(F)c1)CC(=O)Nc1ccncc1 | -17.11% |
| O=C(NCc1ccccn1)c1cnc(C2CCCN2)cn1 (stereo not given) | 52.39% |
| Fc1ccc(F)c(CN2CCC(c3n[nH]c4ncccc34)CC2)c1.O=C(O)CC(O)(CC(=O)O)C(=O)O | -14.52% |
| CC(C)n1nc(CN2CCOCC2)c2c1CN(C(=O)c1ccno1)C2.O=C(O)C(F)(F)F | 17.65% |
| Cc1ccc(CN2C[C@@H](OCc3ccccn3)[C@H]3COC[C@H]32)o1.O=C(O)C(F)(F)F.O=C(O)C(F)(F)F | 4.099% |
| COC1CN(C(=O)CC(C)C)CCC(=O)N(C)c2ccccc21 (stereo not given) | 33.11% |
| O=C(Nc1ccccc1)c1ccc2c(c1)C1(CCCCC1)CN2.O=C(O)C(F)(F)F | 67.01% |
| CCN(C)c1ncnc2c1CCN(Cc1ccsc1)CC2.O=C(O)C(F)(F)F.O=C(O)C(F)(F)F | -17.94% |
| CCC1COCCN1C(=O)NCc1nccn1Cc1ccccc1 (stereo not given) | -21.62% |
| CCS(=O)(=O)Nc1ccc2c(c1)C1(CCOCC1)CN2C.O=C(O)C(F)(F)F | 36% |
| CCO[C@@H]1CC[C@H]2[C@H]1OCCN2CC1CCOCC1.O=C(O)C(F)(F)F | -50.97% |
| Cc1cnc(NC(=O)c2cccc(CN(C)Cc3ccno3)c2)s1 | 6.699% |
| CC(C)n1nccc1NC(=O)CN1CCc2sccc2C1 | -0.741% |
| CNC(=O)C1CN(c2ccc(F)cc2)CCN1.Cl (stereo not given) | -9.726% |
| CC(c1ccccn1)N(C)Cc1cccc(C(=O)Nc2nccn2C)c1 (stereo not given) | 74% |
| CCN(CC)C(=O)CN(C)C(=O)c1ccc(-c2ccsc2)nc1C | -2.005% |
| COCC1N(C(=O)N2CCOCC2)[C@H]2CC[C@]1(O)CC2 (stereo not given in full) | -3.821% |
| Cc1cnn(CC(C)NCc2csc(-c3cnn(C)c3)n2)c1 (stereo not given) | -23.56% |
| CC(C)c1noc(CS(=O)(=O)CC(=O)NCc2ccccc2)n1 | 49.68% |
| CC(=O)Nc1nc(CN2CCCC2Cn2cccn2)cs1 (stereo not given) | -5.465% |
| CSc1[nH]nc(NC(=O)c2cccs2)c1C#N | 104.2% |
| Cn1ccnc1-c1ccc(NCCC2COc3ccccc3O2)nn1 (stereo not given) | 44.06% |

| Structure (SMILES) | Percent Effect |
| --- | --- |
| O=C(C1NCCc2[nH]cnc21)N1CCC2(C=Cc3ccccc32)CC1 (stereo not given) | 4.298% |
| Cc1nc(CN2CCC23CCN(Cc2ccoc2)CC3)cs1 | 94.23% |
| Cc1csc(C2(NCc3csc(C4CC4)n3)CCCC2)n1 | 41.22% |
| C[C@@H]1CN(C(=O)c2ccc[nH]2)C[C@]12CCN(CCN1CCCC1)C2=O.O=C(O)C(F)(F)F | 22.28% |
| CN(C)C(=O)COCC1CN(Cc2cccs2)Cc2ncn(C)c21.O=C(O)C(F)(F)F.O=C(O)C(F)(F)F (stereo not given) | -34.33% |
| O=C([C@H]1C[C@@H]2CN(c3ncc(F)cn3)C[C@H]1O2)N1CCOCC1 | 19.91% |
| O=C(c1ccc(-c2cccc3c2CCNC3)o1)N1CCCCC1 | 37.05% |
| COc1cc(C(=O)Nc2nc(C)no2)cc(Cl)c1OC | 101% |
| CCc1ccc2c(C3CN(S(C)(=O)=O)C3)ncn2c1 | -5.732% |
| Cc1ccc(C(=O)N2CCn3c(COCC4CC4)cnc3C2C)nc1.O=C(O)C(F)(F)F (stereo not given) | -9.703% |
| CCOCC1CN(Cc2ccccn2)Cc2nn(CC3CC3)cc21.O=C(O)C(F)(F)F.O=C(O)C(F)(F)F (stereo not given) | -24.37% |
| O=S(=O)(Cc1nc(C2CC2)no1)c1cc(F)ccc1F | 12.65% |
| CN(Cc1nc2ccccc2c(=O)[nH]1)C1CC(=O)N(C2CC2)C1=O (stereo not given) | 51.11% |
| Cc1occc1C(=O)NCC(=O)NCCOc1cccc(Cl)c1 | 34.75% |
| CN1CCCCC1c1ncc2c(n1)CCN(Cc1ccc(F)cc1)C2 (stereo not given) | 35.62% |
| CS(=O)(=O)N[C@@H]1CN(C(=O)c2cc3ccccc3s2)C[C@H]1O | 101.8% |
| CC(C)(C)c1cc(NC(=O)CN2CCCC2Cn2cncn2)on1 (stereo not given) | 2.377% |
| Cc1ccc(C(=O)N2CCc3ncnc(-c4cnn(C)c4)c3CC2)cn1.O=C(O)C(F)(F)F | -33.4% |
| O=c1oc2ccccc2n1CCCN1CCCC1c1ccc(O)cc1 (stereo not given) | -35.87% |
| CCOc1ccc2nc(CN3CCC(CNC(C)=O)C3)ccc2c1 (stereo not given) | 3.715% |
| CCCS(=O)(=O)N1CCC2(CC1)CN(CC1CCOC1)c1ccccc12.O=C(O)C(F)(F)F (stereo not given) | 28.34% |
